This note sets out measurements from PubChem BioAssay AID743382 (National Center for Advancing Translational Sciences (NCATS), 2014).

Active and inactive are the calls of the source. Calls follow the shape of the full dose curve.

A short description of the experiment: qHTS for Inhibitors of PI5P4K: BT474 Cell Proliferation Assay for Probe SAR. To be noted: CellTiter-Glo ATP luminescence, 72 h. The source says:
In addition to finding PI5P, we discovered the type II phosphatidylinositol 5-phosphate 4-kinase (PI5P4K) family (alpha, beta, gamma isoforms) that catalyze the conversion of PI5P to PI(4,5)P2. Alternatively, PI(4,5)P2 can also be synthesized through phosphatidylinositol-4-phosphate (PI4P) by the type I phosphatidylinositol 4-phosphate 5-kinases (PI4P5K). These PI5P4K enzymes therefore represent one way by which cells can regulate endogenous PI5P levels and play important roles in insulin signaling and in stress responses. […] A qHTS PI5P4K-alpha ADP-Glo assay was developed to identify specific modulators of human PI5P4K, phosphatidylinositol-5-phosphate 4-kinase (Type II PIPK). […]
BT474 cells were cultured in DMEM with 10% FBS and plated in 1536-well white solid-bottom tissue-culture treated plates at a density of 500 cells per 5 microL well. […] After 72 hours of incubation at 37 degrees C 5% CO2 the level of ATo was measured using the Cell Titer Glo luciferase-coupled ATP detection system from Promega. This assays monitors cells by quantitating the amount of ATP present by luciferase, which in the presence of ATP converts pro-luciferin into the luminescent luciferin product. A compound that inhibits cell proliferation would result in a decrease in luminescence. […] The luminescence was read on a Viewlux (Perkin Elmer) plate reader.
Take `O=C1Nc2ccc(C(=O)c3ccco3)cc2/C1=C/c1cc(Cl)c(O)c(Cl)c1`: the Potency was 10.5 µM (active).
